PubChem BioAssay (EPA / NIEHS)
Where a structure was tested more than once in an assay, its records may differ in their call. Active and inactive are the calls of the source. The calls were made as follows: active = hit-call score of the fitted dose curve at least 0.9, where 1 is the maximum; inactive = score below 0.9.

read-out: Interleukin-1 alpha (IL1a), IL1A (gene 3552); test: BSK_LPS_IL1a: BioMAP Diversity Plus: LPS Assay for Interleukin-1 alpha (IL1a) Biomarker Activity (AID 2283080); settings: primary human HUVEC with PBMC; actives raise or lower the signal
Experimental: BSK_LPS is a cell-based, multiplexed-readout assay that uses umbilical vein endothelium and peripheral blood mononuclear cells, a human vascular primary cell co-culture, with measurements taken at 24 hours after chemical dosing in a 96-well plate.BSK_LPS_IL1a is an assay component measured in the BSK_LPS assay. It measures IL-a antibody related to regulation of gene expression using ELISA technology.Data from the assay component BSK_LPS_IL1a was analyzed into 1 assay endpoint. This assay endpoint, BSK_LPS_IL1a, was analyzed with bidirectional fitting relative to DMSO as the negative control and baseline of activity. Using a type of binding reporter, gain or loss-of-signal activity can be used to understand changes in the signaling as they relate to the gene IL1A. Furthermore, this assay endpoint can be referred to as a primary readout, because this assay has produced multiple assay endpoints where this one serves a signaling function. To generalize the intended target to other relatable targets, this assay endpoint is annotated to the cytokine intended target family, where the subfamily is interleukins.
The levels of cell surface (or secreted, indicated by the prefix "s") biomarker endpoints were measured by ELISA. Overt cytotoxicity to cells in confluent adherent cultures (all systems other than the BT system) was assessed by measuring total protein levels using sulforhodamine B (SRB) staining in parallel cultures at the time of biomarker measurements, indicated as SRB endpoints. For proliferation assays for adherent cell types, individual cell types are cultured at sub-confluence and relative cell numbers quantified by SRB staining at time points optimized for each system (48 h: 3C and CASM3C systems; 72 h: BT and HDF3CGF systems; 96 h: SAg system). SRB was performed by staining cells with 0.1% SRB after fixation with 10% TCA and reading wells at 560 nm.Viability and proliferation of PBMC (T cells) was quantified by Alamar Blue reduction for the SAg and BT systems. For PBMC viability (referred to as PBMC Cytotoxicity within the assay endpoint names), cells were plated (75,000/well in a 96-well plate) and then chemical samples added for 1 h before addition of activators, SEB and TSST-1 (20 ng/mL final concentration each). Cells were incubated for 90 h. Then, Alamar Blue (20 uL/well) (Invitrogen, Cat DAL1100) was added for 6 h, and the plates were read with a fluorescence microplate reader at 546/580 nm (excitation/emission). For PBMC proliferation, cells were plated and activated as above but incubated for only 16 h prior to addition of Alamar Blue. Plates were read after 6 h.

Row | Structure (SMILES) | outcome | AC50
1 | FC(F)(F)C(F)(F)C(F)(F)CI | inactive | –
2 | C=C(C)C(=O)OCCC(F)(F)C(F)(F)C(F)(F)C(F)(F)C(F)(C(F)(F)F)C(F)(F)F | inactive | –
3 | O=C(O)C(F)(F)C(F)(F)C(F)(F)C(F)(F)C(F)(F)C(F)(F)C(F)(F)C(F)(F)C(F)(F)C(F)F | inactive | 54.9 µM (active)
4 | C=C(C)C(=O)OCC(F)(F)C(F)(F)C(F)(F)C(F)(F)C(F)(F)C(F)(F)C(F)(F)F | inactive | –
5 | O=C(O)C(F)(F)C(F)(F)F | inactive | –
6 | COC(=O)CCC(F)(F)C(F)(F)C(F)(F)C(F)(F)F | inactive | –
7 | FC(F)(F)C(F)(F)C(F)(F)C(F)(F)C(F)(F)C(F)(F)C(F)(F)C(F)(F)CCS | inactive | –
8 | CC(C)(C)C(=O)CC(=O)C(F)(F)C(F)(F)C(F)(F)F | inactive | –
9 | OCCCC(F)(F)C(F)(F)C(F)(F)C(F)(F)C(F)(F)C(F)(F)C(F)(F)F | inactive | 46 µM (active)
10 | FC(F)(F)C(F)(F)CNCC(F)(F)C(F)(F)F | inactive | –
11 | O=C(O)C(F)(F)C(F)(F)C(F)(F)F | inactive | –
12 | O=C(O)C=C(C(F)(F)F)C(F)(F)F | inactive | –
13 | FC(F)(F)C(F)(F)C(F)(F)C(F)(F)C(F)(F)C(F)(F)CC1CO1 (stereo not given) | inactive | –
14 | CCc1ccc(C(c2ccc(CC)cc2)C(Cl)Cl)cc1 | – | 20 µM (active)
15 | FC(F)(F)C(F)(F)C(F)(F)N(C(F)(F)C(F)(F)C(F)(F)F)C(F)(F)C(F)(F)C(F)(F)F | inactive | –
16 | CCc1c(Br)c(Br)c(Br)c(Br)c1Br | inactive | –
17 | O=C(O)C(F)(F)C(F)(F)OC(F)(F)F | inactive | –
18 | Cc1ccc(S(=O)(=O)OCC(F)(F)C(F)(F)C(F)(F)C(F)(F)C(F)(F)C(F)F)cc1 | inactive | –
19 | O=C(O)C(F)(F)C(F)(F)C(F)(F)C(F)(F)C(F)(F)C(F)(F)C(F)(F)C(F)(F)C(F)(F)C(F)(F)C(F)(F)C(F)(F)F | inactive | –

Row | Structure (SMILES) | outcome | AC50
20 | CC(CCl)OP(=O)(OC(C)CCl)OC(C)CCl (stereo not given) | inactive | –
21 | FC(F)(F)C(F)(F)C(F)(F)C(F)(F)C(F)(F)C(F)(F)C(F)(F)Br | inactive | –
22 | NC(=O)C(F)(F)C(F)(F)C(F)(F)C(F)(F)F | inactive | –
23 | OCC(F)(F)C(F)(F)C(F)(F)C(F)(F)C(F)(F)C(F)(F)F | inactive | –
24 | OCCCC(F)(F)C(F)(F)C(F)(F)F | inactive | –
25 | O=C(CC(=O)C(F)(F)C(F)(F)F)C(F)(F)F | inactive | –
26 | FC1CC(F)(F)C(F)(F)C1(F)F (stereo not given) | inactive | –
27 | FC(F)(F)C(F)(F)C(F)(F)C(F)(F)C(F)(F)C(F)(F)CCS | inactive | –
28 | CO[Si](OC)(c1ccccc1)c1ccccc1 | inactive | –
29 | CCCCCCCOC(=O)c1ccccc1C(=O)OCCCCCCC | inactive | –
30 | OCC(F)(F)C(F)(F)C(F)(F)C(F)(F)C(F)(F)C(F)F | inactive | –
31 | N=C(N)C(F)(F)C(F)(F)C(F)(F)C(F)(F)C(F)(F)C(F)(F)C(F)(F)F | inactive | 38.2 µM (active)
32 | CCCCC(CC)COP(=O)(O)OCC(CC)CCCC (stereo not given) | inactive | –
33 | OCC(F)(F)C(F)(F)C(F)(F)F | inactive | –
34 | O=P(O)(O)OCCC(F)(F)C(F)(F)C(F)(F)C(F)(F)C(F)(F)C(F)(F)F | inactive | –
35 | CCO[Si](CCC(F)(F)C(F)(F)C(F)(F)C(F)(F)C(F)(F)C(F)(F)F)(OCC)OCC | inactive | –
36 | O=S(=O)(OCCOC(F)(F)F)C(F)(F)F | inactive | –
37 | CCCCOCCOCCOC(=O)CCCCC(=O)OCCOCCOCCCC | inactive | –
